The text below walks through data of PubChem BioAssay (NCATS).

Inconclusive results are not listed. A number with no mark means an inactive call. The call rests on the fitted dose curve; in most records, active means well fitted cell-killing curve with a large enough effect; inconclusive means small, poorly fitted or top-dose-only effect; inactive means flat fitted curve, though single readings scatter.

This assay in a line: Cell Viability - LYMP2-019 (AID 973).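 Further: cells exposed to compound for 24 h at 37 °C; 0% = DMSO alone and full effect = 92 µM tetraoctylammonium bromide; nearly all actives have a fitted effect of over 55% in size.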 As to conditions: LYMP2-019 lymphoblastoid cell line viability; series mostly up to 92.2 µM; activity change, negative = cytotoxicity: at the top concentration. The text has this: NIH Chemical Genomics Center [NCGC]
NIH Molecular Libraries Screening Centers Network [MLSCN]
National Institutes of Environmental Health Sciences [NIEHS]
National Toxicology Program [NTP]
We have developed a 1536-well cell-based assay for quantitative high throughput screening (qHTS) against a number of cell lines to determine in vitro cytotoxicity of small molecules. This particular assay uses a human lymphoblastoid cell line (LYMP2-019) purchased from Coriell Institute for Medical Research.
NCGC Assay Protocol Summary:
The CellTiter-Glo luminescent cell viability assay (Promega) is a homogeneous method to measure the number of viable cells in culture. The end point readout of this assay is based on quantitation of intracellular ATP, an indicator of metabolic activity, using the luciferase reaction. Luciferase catalyzes the oxidation of beetle Luciferin to oxyluciferin and light in the presence of ATP. The luminescent signal is proportional to amount of ATP present.
Using the CellTiter-Glo luminescent cell viability assay, the amount of cellular ATP was measured in the lymphoblastoid cell line with complete culture medium following compound treatment for 24 hours. The assay was performed in opaque white Kalypsys 1536-well plates. In the screen, tetraoctylammonium bromide was used as positive control. Library compounds were measured for their ability to cause acute toxicity in the cell line, as reflected by a decrease in intracellular ATP levels, in a concentration-dependent manner. […] AC50 values were determined from concentration-response data modeled with the standard Hill equation.
qHTS protocol for CellTiter Glo lymphoblastoid cellular assay
[Step] [Parameter] [Value] [Description]
1. Reagent; 5 uL; 2500 lymphoblastoid cells/well
2. Time; 5 hr; 37 C incubation
4. Controls; 23 nL; Tetraoctylammonium bromide 6.4pM to 92 uM
5. Time; 24 hr; 37 C incubation
6. Reagent; 5 uL; CellTiter Glo reagent
7. Time; 30 min; Room Temperature
8. Detection; Luminescence; Viewlux plate reader
Keywords: cell viability, cytotoxicity, lymphoblastoid cell line, luminescence, NTPHTS, NTPHTS_NCGC, NIEHS, DSSTox, MLSMR, MLSCN, NIH Roadmap, qHTS, NCGC
For `O=Cc1ccccc1`, the “activity change, negative = cytotoxicity” value was -14.4%.

`CC(=O)/C=C/c1ccccc1`: the “activity change, negative = cytotoxicity” value was -12.7%.

`CCOc1cc(C=O)ccc1O`: the “activity change, negative = cytotoxicity” value is -5.39%.

As for `Oc1c(Cl)c(Cl)c(Cl)c(Cl)c1Cl`, the “activity change, negative = cytotoxicity” value was -15%.

On to `CC(C)(c1ccc(OCC2CO2)cc1)c1ccc(OCC2CO2)cc1` (stereo not drawn), for which the “activity change, negative = cytotoxicity” value is -27.4%.

`Cc1ccccc1O`: the “activity change, negative = cytotoxicity” value is -7.1%.

Turning to `COC1=CC(=O)OC(CCc2ccc3c(c2)OCO3)C1` (stereo not drawn), the “activity change, negative = cytotoxicity” value was -22.9%.

With `Oc1ccccc1Cl`, the “activity change, negative = cytotoxicity” value was -2.5%.

With `COC(=O)c1ccccc1C(=O)OC`, the “activity change, negative = cytotoxicity” value was 3.58%.

Take `CC(C)COC(=O)c1ccccc1C(=O)OCC(C)C`: the “activity change, negative = cytotoxicity” value was -6.9%.

As to `c1ccc(Nc2ccc3ccccc3c2)cc1`, the “activity change, negative = cytotoxicity” value is -1.05%.

As to `c1ccc2c(c1)-c1cccc3cccc-2c13`, the “activity change, negative = cytotoxicity” value is -8.21%.

Regarding `CCOC(=O)c1ccccc1N`, the “activity change, negative = cytotoxicity” value was -10.5%.
